Where a name gives a salt, the structure may show the parent alone. Unmarked numbers belong to inactive results.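 The calls were made as follows: active = log2 fold change beyond 2 SD from the library mean after excluding viability outliers; inactive = within 2 SD.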
What follows are compounds tested against PARP1 L713F-nLuc biosensor (HCT116) (UniProt P09874) (assay: PARP1 L713F-nLuc/akaLuc ratio relative to DMSO control (biosensor stabilization) (fold change); higher = more PARP1 biosensor stabilization (target engagement / stabilizer), active = hit call of the paper). Details: stock concentration (mM; final µM = stock mM x 1): 10; 24 h.
Sequence of PARP1 L713F-nLuc biosensor (HCT116) (P09874 whole entry L713F, looked up): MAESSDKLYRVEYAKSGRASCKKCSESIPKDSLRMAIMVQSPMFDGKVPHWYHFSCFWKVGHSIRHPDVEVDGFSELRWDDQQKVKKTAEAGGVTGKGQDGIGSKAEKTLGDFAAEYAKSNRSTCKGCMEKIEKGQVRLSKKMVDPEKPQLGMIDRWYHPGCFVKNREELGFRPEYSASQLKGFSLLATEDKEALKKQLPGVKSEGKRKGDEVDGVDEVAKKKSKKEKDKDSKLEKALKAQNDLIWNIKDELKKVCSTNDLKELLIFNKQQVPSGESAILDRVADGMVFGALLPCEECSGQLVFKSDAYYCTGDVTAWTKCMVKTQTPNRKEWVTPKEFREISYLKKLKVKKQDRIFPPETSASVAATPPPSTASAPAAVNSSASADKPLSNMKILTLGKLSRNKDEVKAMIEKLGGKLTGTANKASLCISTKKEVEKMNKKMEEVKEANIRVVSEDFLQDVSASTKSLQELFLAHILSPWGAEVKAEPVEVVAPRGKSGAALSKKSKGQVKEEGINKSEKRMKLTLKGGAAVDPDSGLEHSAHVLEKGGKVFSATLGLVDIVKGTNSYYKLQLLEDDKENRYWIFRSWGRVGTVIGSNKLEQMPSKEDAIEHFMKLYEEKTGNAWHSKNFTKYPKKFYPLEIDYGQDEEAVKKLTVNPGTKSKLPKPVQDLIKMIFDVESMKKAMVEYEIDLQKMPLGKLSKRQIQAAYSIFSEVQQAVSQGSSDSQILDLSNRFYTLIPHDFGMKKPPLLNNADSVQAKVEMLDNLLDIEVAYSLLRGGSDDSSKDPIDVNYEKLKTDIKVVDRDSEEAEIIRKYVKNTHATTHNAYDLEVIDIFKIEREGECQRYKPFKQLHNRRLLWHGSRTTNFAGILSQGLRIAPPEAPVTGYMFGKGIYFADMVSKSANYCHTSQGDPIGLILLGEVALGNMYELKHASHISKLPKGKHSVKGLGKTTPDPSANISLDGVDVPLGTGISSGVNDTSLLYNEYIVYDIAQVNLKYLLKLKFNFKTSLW
With O=C(NO)c1cnc(NC2(c3ccccc3)CCC(F)(F)CC2)nc1 the “PARP1 L713F-nLuc/akaLuc ratio” value was 5.69 (active). N[C@@H](CNC(=O)C(=O)O)C(=O)O [Dencichine] was tested, and the “PARP1 L713F-nLuc/akaLuc ratio” value was 1.45. With CC(=O)O[C@H]1[C@H]2[C@@H](OC(=O)Cc3ccccc3)[C@@H](C)C[C@]2(OC(C)=O)C(=O)/C(C)=C/[C@@H]2[C@H](CC[C@@]13CO3)C2(C)C [Euphorbiasteroid] the “PARP1 L713F-nLuc/akaLuc ratio” value was 0.646. In the case of COc1ccc2c(c[n+](C)c3c4cc5c(cc4ccc23)OCO5)c1OC [Chelerythrine (chloride)], the “PARP1 L713F-nLuc/akaLuc ratio” value is reported as 0.843. Clc1ccc2c(N3CCNCC3)ccnc2c1 [7-Chloro-4-(piperazin-1-yl)quinoline] was tested, and the “PARP1 L713F-nLuc/akaLuc ratio” value was 0.933. With O=C(NO)c1cnc(NC2(c3cccc(F)c3)CCCCC2)nc1 the “PARP1 L713F-nLuc/akaLuc ratio” value was 0.756. For COc1cc(C)[nH]c(=O)c1CNC(=O)c1c(C)n([C@H](C)C2CCOCC2)c2ccccc12, the “PARP1 L713F-nLuc/akaLuc ratio” value was 0.857. With COc1c2c3c4c(c(OC)c(=O)c5c(O)cc(OC)c(c6c(OC)cc(O)c(c1=O)c63)c54)[C@@H](C(C)=O)[C@@](C)(O)C2 [Hypocrellin A] the “PARP1 L713F-nLuc/akaLuc ratio” value was 0.849. In the case of NCCCNCCSP(=O)(O)O [Amifostine], the “PARP1 L713F-nLuc/akaLuc ratio” value is reported as 1.22. For CC[C@@H](C(=O)[C@@H](C)[C@@H](O)[C@H](C)[C@@H]1O[C@@H]([C@@H](CC)C(=O)O)CC[C@@H]1C)[C@H]1O[C@]2(C=C[C@@H](O)[C@]3(CC[C@@](C)([C@H]4CC[C@](O)(CC)[C@H](C)O4)O3)O2)[C@H](C)C[C@@H]1C [Salinomycin (from Streptomyces albus)], the “PARP1 L713F-nLuc/akaLuc ratio” value was 0.553. In the case of C[C@H](CCC(=O)O)C[C@H](C)C[C@H](C)C(=O)/C=C(\O)[C@H](C)C[C@H](C)C/C=C/[C@@H](C)[C@@H](O)[C@@H](C)[C@@H](O)C[C@@H]1CC[C@@](C)([C@H]2CC[C@@](C)([C@@H](C)O)O2)O1 [Ionomycin (calcium)], the “PARP1 L713F-nLuc/akaLuc ratio” value is reported as 0.727. CN(C)NC(=O)CCC(=O)O [Daminozide] was tested, and the “PARP1 L713F-nLuc/akaLuc ratio” value was 0.786. With C/C=C(/C)C(=O)O[C@H]1[C@@H]2[C@H](C)C(=O)O[C@@H]2C[C@@H](C)[C@@H]2C=CC(=O)[C@]21C [Brevilin A] the “PARP1 L713F-nLuc/akaLuc ratio” value was 1.47. In the case of O=C(O)CNC(=O)C1C(=O)N(C2CCCCC2)C(=O)N(C2CCCCC2)C1=O [Daprodustat], the “PARP1 L713F-nLuc/akaLuc ratio” value is reported as 0.831. With COCC1(CO)C(=O)C2CCN1CC2 (stereo not drawn) the “PARP1 L713F-nLuc/akaLuc ratio” value was 1.09. For CC[C@@]1(O)C(=O)OCc2c1cc1n(c2=O)Cc2cc3ccccc3nc2-1 [Camptothecin], the “PARP1 L713F-nLuc/akaLuc ratio” value was 0.495. Cn1cc(C2=C(c3cn(C4CCN(Cc5ccccn5)CC4)c4ccccc34)C(=O)NC2=O)c2ccccc21 [Enzastaurin] was tested, and the “PARP1 L713F-nLuc/akaLuc ratio” value was 0.72. With O=C(O)CNC(=O)c1c(O)c2ccccc2n(Cc2ccccc2)c1=O the “PARP1 L713F-nLuc/akaLuc ratio” value was 1.76. Cn1cc(C2=C(c3cn(C4CCN(Cc5ccccn5)CC4)c4ccccc34)C(=O)NC2=O)c2ccccc21 was tested, and the “PARP1 L713F-nLuc/akaLuc ratio” value was 1.12. For CC(O)(CS(=O)(=O)c1ccc(F)cc1)C(=O)Nc1ccc(C#N)c(C(F)(F)F)c1 (stereo not drawn) [Bicalutamide], the “PARP1 L713F-nLuc/akaLuc ratio” value was 0.786. For c1cncc(C2Nc3ccccc3-n3cccc32)c1 (stereo not drawn), the “PARP1 L713F-nLuc/akaLuc ratio” value was 0.887. In the case of Cc1cc(O)cc(C)c1C=C1C(=O)N(Cc2ccccc2)C(=O)N(Cc2ccccc2)C1=O, the “PARP1 L713F-nLuc/akaLuc ratio” value is reported as 1.52. CCN1CCN(C(=O)Cc2ccc(Nc3ncc(F)c(Nc4ccc(C(=O)Nc5ccccc5Cl)cc4)n3)cc2)CC1 was tested, and the “PARP1 L713F-nLuc/akaLuc ratio” value was 1.15. In the case of COc1cc(C(=O)N2CC[C@@H](O)[C@@H](N)C2)cc2nc(-c3cc4ccccc4n3CC3CC3)n(C)c12 [GSK484 (hydrochloride)], the “PARP1 L713F-nLuc/akaLuc ratio” value is reported as 1.09. For CC[C@@H](C(N)=O)N1CCCC1=O [Levetiracetam], the “PARP1 L713F-nLuc/akaLuc ratio” value was 1.19. With CCCC(=O)O[C@@H]1[C@@H](C)[C@@]2(O)[C@@H](C=C(CO)C[C@]3(O)C(=O)C(C)=C[C@@H]23)[C@@H]2C(C)(C)[C@]12OC(=O)CCC [Phorbol 12,13-dibutyrate] the “PARP1 L713F-nLuc/akaLuc ratio” value was 1.36. CCC1(c2ccc(N)cc2)CCC(=O)NC1=O (stereo not drawn) [Aminoglutethimide] was tested, and the “PARP1 L713F-nLuc/akaLuc ratio” value was 0.862. In the case of CCc1c(C(=O)C(N)=O)c2c(OCC(=O)O)cccc2n1Cc1ccccc1, the “PARP1 L713F-nLuc/akaLuc ratio” value is reported as 0.845. C[C@@H]1C(=O)O[C@H]2[C@H](O)[C@@]34O[C@@H]5OC(=O)[C@H](O)[C@@]56[C@H](C(C)(C)C)[C@H](O)C(OC3=O)[C@]64[C@@]12O (stereo partly drawn) [Ginkgolide C] was tested, and the “PARP1 L713F-nLuc/akaLuc ratio” value was 0.961. For COc1ccc2c(c1)C(c1ccc(Cl)cc1)=N[C@@H](CC(=O)O)c1nnc(C)n1-2 [I-BET762 carboxylic acid], the “PARP1 L713F-nLuc/akaLuc ratio” value was 0.834. In the case of C=C1C[C@@H]2[C@H](CC[C@]3(C)C(=O)CC[C@@H]23)[C@@]2(C)C=CC(=O)C=C12 [Exemestane], the “PARP1 L713F-nLuc/akaLuc ratio” value is reported as 1. With c1ccc([C@@H]2C[C@H]2NC2CCNCC2)cc1 [GSK-LSD1 (dihydrochloride)] the “PARP1 L713F-nLuc/akaLuc ratio” value was 0.955. CC(C)=CCCC1=CC(=O)c2c(O)ccc(O)c2C1=O [Deoxyshikonin] was tested, and the “PARP1 L713F-nLuc/akaLuc ratio” value was 0.834.

Reference: the supplement of paper PMC11624193, “Coupling cellular drug-target engagement to downstream pharmacology with CeTEAM” (Nature Communications, 2024)
